From PubChem BioAssay AID2314 (National Center for Advancing Translational Sciences (NCATS), 2010)
Out of some 300,000 compounds screened, about 37,000 (12%) were called active. No stated cut-off is given here; in the data, active means max response mostly above about 13% (no sharp cut-off); inactive means mostly below about 14%. The full list was thinned out, with actives kept by preference.

Assay: Cycloheximide Counterscreen for Small Molecule Inhibitors of Shiga Toxin; further: read at 38.3 µM for the half of the compounds with a filed dose; 0% is about no effect
Settings: cell reporter, cycloheximide protein synthesis inhibition counterscreen; hits give high values

Structure (SMILES) | max response
Clc1ccc(C[n+]2cc(-c3ccc(Cl)cc3)n3c2CCC3)cc1 | 1.82% (inactive)
Cc1ccccc1NC(=O)C1CCN(C(=O)NC2CCCCC2)CC1 | -2.51% (inactive)
COc1cccc(OCC(O)CNC(=O)c2oc3c(C)c(C)ccc3c2C)c1 (stereo not given) | -4.29% (inactive)
Cc1cccc(NC(=S)NC23CN4CN(CN(C4)C2)C3)c1 | 0.709% (inactive)
N#Cc1c(NC(=O)C2CCCO2)sc2c1CCCCC2 (stereo not given) | 48.6% (active)
COCC1CCCN(Cc2cn[nH]c2-c2cc3ccccc3o2)C1 (stereo not given) | 7.39% (inactive)
COc1ccc(Br)cc1C(=O)Nc1cccc(C)c1C | -3.3% (inactive)
Cc1nc2ccc(C(=O)N/N=C/c3ccc(O)cc3)cc2[nH]1 | 7.31% (inactive)
Cc1ccc(C(=O)NC2CC(C)(C)NC(C)(C)C2)c(C)c1 | -4.92% (inactive)
O=C(CCNS(=O)(=O)c1cccs1)N1CCN(c2ccc(F)cc2)CC1 | -5.58% (inactive)
NS(=O)(=O)c1ccc(NC(=S)Nc2ccc(Br)c(Cl)c2)cc1 | -1.56% (inactive)
O=C(Nc1ccccc1N1CCN(C(=O)c2ccccc2)CC1)c1ccco1 | -3.96% (inactive)
COc1cc(C2C3=C(CCCC3=O)OC3=C2C(=O)CCC3)ccc1OCC(=O)Nc1ccccc1 | 4.65% (inactive)
CSc1ncc(C(=O)Nc2ccc(C)cc2C)c(C)n1 | 2.97% (inactive)
COCc1nnc(NC(=O)c2ccc3c(c2)OCO3)s1 | 45.3% (active)
N#C/C(=C/c1ccc(-c2ccccc2[N+](=O)[O-])o1)C(=O)NCCN1CCCCC1 | 2.31% (inactive)
Cc1cc(NC(=O)CCN2CCN(Cc3ccccc3)CC2)ccc1Br | -0.903% (inactive)
NC(=O)COc1ccc2c3c(c(=O)oc2c1)CCCCC3 | 12.8% (active)
O=C(OCCN1C(=O)c2ccccc2C1=O)Oc1ccccc1 | -5.45% (inactive)
COc1cc(NC(=O)C2CC(c3ccccc3O)=NO2)c(OC)cc1Cl (stereo not given) | -1.7% (inactive)

Structure (SMILES) | max response
CCOC(=O)c1ccccc1NC(=O)CC1Nc2ccccc2NC1=O (stereo not given) | -6.08% (inactive)
CCOC(=O)C1=C(O)/C(=C/c2ccc(OCC(=O)Nc3ccc(C)cc3)cc2)N=C1C | -7% (inactive)
O=C(c1cnc(Cl)c(Cl)c1)N1CCN(S(=O)(=O)c2ccc(F)cc2)CC1 | -7.24% (inactive)
COc1ccc(C(=O)NC2CC(C)(C)Cc3c2cnn3-c2ccccc2)c(OC)c1 (stereo not given) | 0.758% (inactive)
Nc1nonc1C(=O)NCCc1ccccc1 | 10.9% (inactive)
Cc1nn(-c2ccccn2)c2c1C(c1ccncc1)C1=C(CC(C)(C)CC1=O)N2 (stereo not given) | -5.72% (inactive)
O=C(NCCc1ccc(Cl)cc1)c1cccc(N2CCCC2=O)c1 | 21.3% (active)
CCOP(=O)(OCC)C(Nc1cccc(C)c1)c1ccc(F)cc1 (stereo not given) | -1.31% (inactive)
CC(=O)c1c(C)[nH]c(C(=O)OCC(=O)Nc2cc(S(=O)(=O)N3CCCCC3)ccc2C)c1C | -1.55% (inactive)
COCc1ccc(C(=O)N2CCc3c([nH]c4ccccc34)C2c2ccccn2)s1 (stereo not given) | -4.02% (inactive)
CCN1C(=O)c2cccc3c(S(=O)(=O)Nc4ccccc4O)ccc1c23 | 9.32% (inactive)
CCN(C(=O)CSc1nnc(-c2ccncc2)o1)c1ccccc1 | -2.4% (inactive)
O=C(NCc1ccccc1)C1=C[C@@H](C2CCCCC2)C[C@@H](OCc2ccc(CO)cc2)O1 | -2.03% (inactive)
CC(=O)c1ccc(S(=O)(=O)N2CCC(Oc3ccc(-n4cnnn4)cc3)CC2)cc1 | -8.92% (inactive)
COC(=O)C1(C)NC(c2ccc(F)cc2)C2C(=O)N(c3ccccc3)C(=O)C21 (stereo not given) | -1.89% (inactive)
CCOC(=O)c1ccc(NC(=S)Nc2cc(C)cc(C)n2)cc1 | -2.45% (inactive)
CCCn1c(C)cc(C(=O)COC(=O)c2c(C)nn(-c3ccccc3)c2C)c1C | 32.3% (active)
O=C(NCCc1csc(-c2ccccc2)n1)c1ccccc1F | 17.6% (active)
CCOc1ncccc1C(=O)NCCc1ccc(OC)cc1 | -4.4% (inactive)
Cc1cc(NC(=O)CSc2nc(C(C)C)nc3sc4c(c23)CCC(C)C4)no1 (stereo not given) | -1.25% (inactive)

Structure (SMILES) | max response
O=C(Nc1ccc(Br)c2cccnc12)c1ccc(Cn2cc([N+](=O)[O-])cn2)o1 | -3.97% (inactive)
Cc1scc(C(=O)NNC(=S)NCc2ccccc2)c1C | -0.644% (inactive)
Cn1cccc1-c1nc2ccccc2n1C | 18% (active)
Cc1cccc(C(=O)N2CCN(S(=O)(=O)N3CCCCC3)CC2)c1 | -2.15% (inactive)
Cn1ccc(=Nc2ccc(NC(=O)c3ccc(N=c4ccn(C)c5ccc([N+](=O)[O-])cc45)cc3)cc2)cc1 | -1.72% (inactive)
CCc1ccccc1NC(=O)c1ccc2snnc2c1 | -0.462% (inactive)
CC(=O)Nc1ccc(S(=O)(=O)N2CCN(C(=O)c3ccccc3F)CC2)cc1 | 6.62% (inactive)
COc1ccc(N2CCN(C3CCCCC3NS(=O)(=O)c3ccccc3)CC2)cc1 (stereo not given) | -5.98% (inactive)
COc1ccc2[nH]c(=O)c(C3c4cc(OC)c(OC)cc4CCN3C(=O)c3ccco3)cc2c1 (stereo not given) | -3.91% (inactive)
CCC1=C(OC(=O)N(CC)CC)N2C(=O)OC(=NCCc3c[nH]c4ccccc34)[C@]2(C)[C@H]2C1=CC[C@H]1C(=O)N(CC)C(=O)[C@H]12 | -4.31% (inactive)
CCOc1ccccc1CN1CCN(C2CCC2)CC1CCO (stereo not given) | -0.61% (inactive)
CCN(CC)S(=O)(=O)c1ccc(C)c(NC(=O)COc2ccc(Br)cc2Cl)c1 | -3.99% (inactive)
COC(=O)c1ccc(-n2cnc3ccccc32)nc1 | 24.9% (active)
O=C(c1ccccc1)c1ccc(OCC(O)CN2CCCC2)cc1 (stereo not given) | 5.75% (inactive)
COc1ccc2c(c1)CCc1c(C(=O)N3CCCC3)noc1-2 | 36.2% (active)
O=C(CC1C(=O)NCCN1CC(c1ccccc1)c1ccccc1)NCC1CCOCC1 (stereo not given) | -4.31% (inactive)
CC(C)NS(=O)(=O)c1ccc(NC(=O)C2CCCCC2)cc1 | -0.865% (inactive)
CCC(NC(=O)c1cc(COc2ccc(F)c(F)c2)on1)c1ccncc1 (stereo not given) | 33.7% (active)
CCCCCOC(=O)NCCOC(=O)Nc1ccc(C(=O)OCC)cc1 | -1.37% (inactive)
Cc1nc(Cl)cc(N/N=C/c2ccccc2)n1 | 9.02% (active)
